Several values for one entry are separate records, joined by “and”; a condition that tells them apart may be missing. Equal entries are not always repeated. A structure can be active in one record and inactive in another. Activity calls are given as the source filed them. How the source made its calls: active means hit-call score of the fitted dose curve at least 0.9, where 1 is the maximum; inactive means score below 0.9.
Tests used:
[1] = read-out: Interleukin-8 (IL8), CXCL8 (gene 3576); assay: BSK_MyoF_IL8: BioMAP Diversity Plus: MyoF Assay for Interleukin-8 (IL8) Biomarker Activity (AID 2284261); settings: primary human lung fibroblasts
Procedure, shortened: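 Human lung fibroblast (MyoF system) cultures dosed for 24 h, then IL-8 measured by ELISA. Response taken relative to DMSO; parallel SRB total-protein staining for cytotoxicity.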

CD90, THY1 (gene 7070) = assay: BSK_BF4T_CD90: BioMAP Diversity Plus: BF4T Assay for CD90 Biomarker Activity (AID 2284262); settings: primary human bronchial epithelial cells with fibroblasts
Procedure, shortened: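 CD90 levels by ELISA after 24 h treatment of human bronchial epithelial cell/dermal fibroblast cultures, analysed versus DMSO. Overt cytotoxicity checked in parallel cultures by sulforhodamine B staining.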

[2] = read-out: Interleukin-8 (IL8), CXCL8 (gene 3576); assay: BSK_BF4T_IL8: BioMAP Diversity Plus: BF4T Assay for Interleukin-8 (IL8) Biomarker Activity (AID 2284263); settings: primary human bronchial epithelial cells with fibroblasts
Procedure, shortened: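 Human bronchial epithelial cells with dermal fibroblasts co-culture; IL-8 measured by ELISA 24 hours after dosing, fitted vs DMSO. Cytotoxicity tracked in parallel cultures by SRB total-protein staining.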

[3] = read-out: Interleukin-1 alpha (IL1a), IL1A (gene 3552); assay: BSK_BF4T_IL1a: BioMAP Diversity Plus: BF4T Assay for Interleukin-1 alpha (IL1a) Biomarker Activity (AID 2284264); settings: primary human bronchial epithelial cells with fibroblasts
Procedure, shortened: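 ELISA read-out of IL-1α from bronchial epithelial cell/dermal fibroblast co-cultures 24 h after compound addition. Increases scored against DMSO negative control. Cytotoxicity monitored by sulforhodamine B staining of parallel cultures.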

Decorin, DCN (gene 1634) = assay: BSK_MyoF_Decorin: BioMAP Diversity Plus: MyoF Assay for Decorin Biomarker Activity (AID 2284265); settings: primary human lung fibroblasts
Procedure, shortened: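 Human lung fibroblast cultures were dosed for 24 h, and decorin was then measured by ELISA. Parallel cultures were stained with sulforhodamine B for total protein as a cytotoxicity check. Gain of signal was fitted relative to DMSO.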

[4] = BSK_MyoF_SRB: Viability Assessment in the BioMAP Diversity Plus: MyoF Assay (AID 2284267); settings: primary human lung fibroblasts;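 further: total protein by SRB absorbance in parallel cultures as cytotoxicity measure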
Procedure, shortened: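 In this viability endpoint, fibroblasts from human lung are treated for 24 h, TCA-fixed, SRB-stained (0.1%) and read at 560 nm. Gain of signal relative to DMSO defines activity.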

[5] = read-out: Matrix Metallopeptidase 1 (MMP1), MMP1 (gene 4312); assay: BSK_MyoF_MMP1: BioMAP Diversity Plus: MyoF Assay for Matrix Metallopeptidase 1 (MMP1) Biomarker Activity (AID 2284268); settings: primary human lung fibroblasts
Procedure, shortened: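 Human lung fibroblast primary cells; MMP1 measured by ELISA 24 h after dosing, fitted in the positive direction relative to DMSO. Parallel SRB staining (0.1%, after 10% TCA fixation, 560 nm) assesses overt cytotoxicity.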

[6] = read-out: TIMP metallopeptidase inhibitor 1 (TIMP1), TIMP1 (gene 7076); assay: BSK_MyoF_TIMP1: BioMAP Diversity Plus: MyoF Assay for TIMP metallopeptidase inhibitor 1 (TIMP1) Biomarker Activity (AID 2284269); settings: primary human lung fibroblasts
Procedure, shortened: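 ELISA quantified TIMP-1 levels after 24 h dosing of primary human lung fibroblasts, with DMSO as baseline. Parallel SRB total protein staining (0.1% SRB after TCA fixation, 560 nm) flagged overt cytotoxicity.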

[7] = read-out: Intercellular Adhesion Molecule 1 (ICAM1), ICAM1 (gene 3383); assay: BSK_BF4T_ICAM1: BioMAP Diversity Plus: BF4T Assay for Intercellular Adhesion Molecule 1 (ICAM1) Biomarker Activity (AID 2284260); settings: primary human bronchial epithelial cells with fibroblasts
Procedure, shortened: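 ICAM-1 levels measured by ELISA after 24 h chemical treatment of bronchial epithelial cell/dermal fibroblast co-cultures, read against DMSO baseline. Overt cytotoxicity checked in parallel cultures by sulforhodamine B staining.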

KRT18 (gene 3875) = assay: BSK_BF4T_Keratin818: BioMAP Diversity Plus: BF4T Assay for Keratin 818 Biomarker Activity (AID 2284266); settings: primary human bronchial epithelial cells with fibroblasts
Procedure, shortened: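 Keratin 8/18 levels quantified by ELISA after 24 h chemical treatment of bronchial epithelial cell/dermal fibroblast co-cultures, fitted in positive direction relative to DMSO. Parallel SRB staining tracks overt cytotoxicity.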

| Structure (SMILES) | AC50 [1] | outcome [1] | AC50 (CD90, THY1 (gene 7070)) | outcome (CD90, THY1 (gene 7070)) | AC50 [2] | AC50 [3] | AC50 (Decorin, DCN (gene 1634)) | AC50 [4] | outcome [5] | AC50 [6] | outcome [7] | outcome [2] | outcome [3] | outcome (Decorin, DCN (gene 1634)) | outcome (KRT18 (gene 3875)) | outcome [4] | outcome [6] | AC50 [7] | AC50 (KRT18 (gene 3875)) |
| --- | --- | --- | --- | --- | --- | --- | --- | --- | --- | --- | --- | --- | --- | --- | --- | --- | --- | --- | --- |
| FC(F)(I)C(F)(F)C(F)(F)C(F)(F)C(F)(F)C(F)(F)I | 15 µM (active) and 16.4 µM (active) and 15.6 µM (active) | inactive | 6.21 µM (active) | inactive | 14.9 µM (active) [middle of 5 runs] | 22.7 µM (active) [middle of 5 runs] | 7.74 µM (active) [middle of 5 runs] | 7.31 µM (active) [middle of 5 runs] | inactive | 7.01 µM (active) [middle of 5 runs] | – | – | – | – | – | – | – | – | – |
| OCCC(F)(F)C(F)(F)C(F)(F)C(F)(F)C(F)(F)C(F)(F)F | – | inactive | – | inactive | – | – | – | – | inactive | – | inactive | inactive | inactive | inactive | inactive | inactive | inactive | – | – |
| C=C(C)C(=O)OCCC(F)(F)C(F)(F)C(F)(F)C(F)(F)C(F)(F)C(F)(F)F | – | inactive | – | inactive | – | – | – | – | inactive | – | inactive | inactive | inactive | inactive | inactive | inactive | inactive | – | – |
| C[C@@H]1C[C@H]2[C@@H]3CCC4=CC(=O)C=C[C@]4(C)[C@@]3(F)[C@@H](O)C[C@]2(C)[C@@]1(O)C(=O)COP(=O)(O)O | – | inactive | – | inactive | – | – | – | – | inactive | 562 nM (active) | inactive | inactive | inactive | inactive | inactive | inactive | inactive | – | – |
| OCCC(F)(F)C(F)(F)C(F)(F)C(F)(F)C(F)(F)C(F)(F)C(F)(F)C(F)(F)F | 14.9 µM (active) | inactive | – | inactive | – | 21.5 µM (active) | 15.1 µM (active) and 14.5 µM (active) | 15.1 µM (active) and 14.7 µM (active) | inactive | 13.1 µM (active) and 9.78 µM (active) | – | inactive | inactive | – | inactive | – | – | 30 µM (active) | 38.6 µM (active) |
| CCCCCCCCCCCCCC[N+](C)(C)C | 9.47 µM (active) | – | – | – | – | – | 28.4 µM (active) | 5.25 µM (active) | – | 3320 nM (active) | – | – | – | – | – | – | – | – | – |
| NCC(F)(F)C(F)(F)C(F)(F)C(F)(F)C(F)(F)C(F)(F)C(F)(F)F | – | inactive | – | inactive | – | – | – | – | inactive | – | inactive | inactive | inactive | inactive | inactive | inactive | inactive | – | – |
